# Several values for one entry are separate records, joined by “and”; a condition that tells them apart may be missing. Equal entries are not always repeated. A number with no mark means an inactive call. Results filed as inconclusive are left out. Where a call stands in place of a potency, no number is given. Activity calls are given as the source filed them. Unless noted, calls come from the whole dose curve; as a rule, active = well fitted curve in the direction sought with a large enough effect; inconclusive = small, poorly fitted or top-dose-only effect, or another doubt; inactive = no such curve, though single readings can be large; an effect the other way counts as inactive or inconclusive.
# What was measured:
# [1] = Cell Viability - N2a (AID 540); settings: N2a mouse neuroblastoma cell viability; activity change, negative = cytotoxicity: at 92.2 µM (top of the series);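 note: cells exposed to compound for 40 h at 37 °C; nearly all actives have a fitted effect of over 45% in size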; note: potency is the fitted concentration of half-maximal effect
# Procedure, shortened: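 First, 1500 N2a cells per well incubate 5 hr at 37 °C; next, compounds are added and incubated 40 hr at 37 °C; finally CellTiter-Glo is added and luminescence read after 20 min, with AC50 derived by Hill modeling.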
# [2] = Cellular Toxicity (caspase-3) Jurkat (AID 655); settings: Jurkat caspase-3 activation, luminescence; caspase-3 activation: at 92.2 µM (top of the series), DMSO = 0%, tamoxifen = 100%;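 note: cells exposed to compound for 16 h at 37 °C before reading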
# Procedure, shortened: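 Luminescent Caspase-Glo 3/7 read-out (20 min, room temperature) after 16 h compound treatment at 37 C of 5000 Jurkat cells per well. AC50 derived by Hill-equation fitting, scaled between DMSO basal and 100 uM tamoxifen stimulation.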
# [3] = Cellular Toxicity (caspase-3) BJ (AID 658);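 note: cells exposed to compound for 16 hours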
# Procedure, shortened: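 Readout: Caspase-Glo 3/7 luminescence increase in BJ cells after 16 hr treatment at 37 °C. Staurosporine and tamoxifen served as positive controls; AC50 values came from Hill modelling of data normalized to DMSO and 10 uM staurosporine.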
# [4] = Cellular Toxicity (caspase-3) MRC-5 (AID 659)
# Procedure, shortened: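 Concentration-dependent caspase 3/7 activation is measured in human normal lung fibroblasts (MRC-5) following 16-hour treatment. AC50 values come from standard Hill-equation modeling of luminescence normalized to DMSO and 10 uM staurosporine.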
# [5] = MultiTox-Fluor Cytotoxicity Assay - LYMP1-001 - Dead Cells (AID 946)
# Procedure, shortened: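 Cytotoxicity as increased dead-cell protease fluorescence (bis-AAF-R110, 485/520 nm), read 60 min after MultiTox-Fluor reagent. Human lymphoblastoid line exposed 16 h; Hill-fitted AC50, with DMSO as 0% and 15 uM tetraoctylammonium bromide as 100%.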
# [6] = MultiTox-Fluor Cytotoxicity Assay - LYMP1-003 - Live Cells (AID 962);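 note: cells exposed to compound for 16 hours at 37 °C; cytotoxic hits lower the live-cell protease signal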
# Procedure, shortened: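 Cells plated at 2500 per well and incubated 5 hr; compounds added and incubated 16 hr at 37 C; MultiTox-Fluor reagent added for 60 min at room temperature; fluorescence of liberated AFC measured at 405/510 nm.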
# [7] = Cell Viability - LYMP1-003 - Assay at 24 hr (AID 963)
# Procedure, shortened: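 Acute toxicity in LYMP1-003 lymphoblastoid cells: 24 hr compound treatment at 37 C, ATP measured with CellTiter-Glo after 30 min at room temperature. AC50 derived by fitting the Hill equation to qHTS titrations.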
# [8] = Cell Viability - LYMP1-003 - Assay at 40 hr (AID 964); note: nearly all actives have a fitted effect of over 60% in size
# Procedure, shortened: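 This qHTS cytotoxicity screen treats human lymphoblastoid cells (LYMP1-003) with compounds for 40 hr and quantifies cellular ATP via luciferase luminescence.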
# [9] = Cell Viability - LYMP2-004 (AID 966); note: nearly all actives have a fitted effect of over 65% in size; note: potency is the fitted concentration of half-maximal effect
# Procedure, shortened: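 Acute toxicity is scored as a concentration-dependent drop in intracellular ATP, quantified by luciferase luminescence, in human lymphoblastoid cells exposed to compound for 24 hr. AC50 derives from Hill-equation modelling.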
# [10] = Cell Viability - LYMP2-011 (AID 969); note: nearly all actives have a fitted effect of over 60% in size; note: potency is the fitted concentration of half-maximal effect
# Procedure, shortened: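 Acute toxicity is scored as a concentration-dependent drop in intracellular ATP of a human lymphoblastoid line after 24 hr treatment. Values are AC50s modeled with the Hill equation.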
# [11] = Cell Viability - LYMP2-021 (AID 974);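 note: compound exposure lasts 24 hours at 37 °C; nearly all actives have a fitted effect of over 55% in size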; note: potency is the fitted concentration of half-maximal effect
# Procedure, shortened: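 Concentration-response cytotoxicity in a human lymphoblastoid line: 24 hr treatment at 37 C in complete culture medium, tetraoctylammonium bromide as positive control, luminescent ATP quantitation as viability measure.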
# [12] = Cell Viability - LYMP2-010 (AID 981);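 note: cells exposed to compound for 24 hours at 37 °C; nearly all actives have a fitted effect of over 55% in size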; note: potency is the fitted concentration of half-maximal effect
# Procedure, shortened: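 Acute toxicity is scored as a concentration-dependent loss of cellular ATP in human lymphoblastoid cells after 24 hr compound exposure in complete medium. Tetraoctylammonium bromide is the positive control.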
# [13] = Cell Viability - LYMP2-014 (AID 983); note: nearly all actives have a fitted effect of over 50% in size; note: potency is the fitted concentration of half-maximal effect
# Procedure, shortened: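 Decrease in intracellular ATP after 24 hr treatment at 37 C, measured by luciferase luminescence, indicated cytotoxicity. Concentration-response data were fitted with the standard Hill equation to give AC50.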
# [14] = Cell Viability - LYMP2-018 (AID 985);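 note: compound exposure lasted 24 hr at 37 °C; nearly all actives have a fitted effect of over 50% in size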; note: potency is the fitted concentration of half-maximal effect
# Procedure, shortened: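 Acute cytotoxicity is scored as a concentration-dependent drop in intracellular ATP after 24 hr exposure of the lymphoblastoid line in complete culture medium, measured by luciferase luminescence. Potency is expressed as AC50 from Hill modelling.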
# [15] = Cell Viability - LYMP2-024 (AID 988); note: nearly all actives have a fitted effect of over 60% in size; note: potency is the fitted concentration of half-maximal effect
# Procedure, shortened: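 Acute toxicity is measured as concentration-dependent loss of intracellular ATP in a human lymphoblastoid line treated 24 hours at 37 C. Luciferase luminescence quantifies ATP; AC50 values come from standard Hill-equation modelling.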
# [16] = target: Peroxisome proliferator-activated receptor delta (Homo sapiens) (UniProt Q03181); assay: qHTS assay for small molecule agonists of peroxisome proliferator-activated receptor delta signaling (AID 588534; calls by dose curve)
# Procedure, shortened: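 Reporter cells were plated and held 5 hrs at 37 C before compounds were added. After 18 hrs at 37 C, CCF4 dye was loaded for 2 hrs at RT and fluorescence measured.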
# [17] = qHTS assay for small molecule activators of the p53 signaling pathway (AID 651743; active = well fitted activation curve with a large enough effect in the signal ratio, not every such curve was filed as active; the % refers to the signal ratio; note: potency is the fitted concentration of half-maximal effect); settings: HCT-116 p53RE-bla, beta-lactamase FRET ratio, 16 h; activation: active compounds read high
# Procedure, shortened: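 Screen for p53 pathway agonists uses stably transfected p53RE-bla HCT-116 cells, 4,000 per well, treated 16 h at 37 C with compounds in DMSO.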
# [18] = qHTS assay for small molecule agonists of the antioxidant response element (ARE) signaling pathway measured by Nrf2-dependant transcriptional activity (AID 720636; active = well fitted curve in the direction sought with a large enough effect in the repeat runs; an effect the other way counts as inactive or inconclusive;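 note: HepG2 cells with an ARE-driven luciferase reporter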)
# Procedure, shortened: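 ONE-Glo luminescence, read 30 min after reagent addition at room temperature, reflected ARE reporter activity in HepG2 cells that had been incubated with compound for 16 hr at 37 C in 1% dialyzed FBS.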
# [19] = qHTS assay for small molecule activators of the human pregnane X receptor (PXR) signaling pathway (AID 720659; call rule not given here)
# [20] = Cell Viability - LYMP2-016 (AID 984);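 note: cells exposed to compound for 24 hours at 37 °C; nearly all actives have a fitted effect of over 55% in size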; note: potency is the fitted concentration of half-maximal effect
# Procedure, shortened: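 Cytotoxicity was scored by luminescent ATP content (CellTiter-Glo) after 24 h compound exposure at 37 C of a human lymphoblastoid line at 2500 cells/well. Concentration-response data were fitted to the Hill equation for AC50.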
# Peroxisome proliferator-activated receptor delta (Homo sapiens), sequence (Q03181 whole entry, looked up): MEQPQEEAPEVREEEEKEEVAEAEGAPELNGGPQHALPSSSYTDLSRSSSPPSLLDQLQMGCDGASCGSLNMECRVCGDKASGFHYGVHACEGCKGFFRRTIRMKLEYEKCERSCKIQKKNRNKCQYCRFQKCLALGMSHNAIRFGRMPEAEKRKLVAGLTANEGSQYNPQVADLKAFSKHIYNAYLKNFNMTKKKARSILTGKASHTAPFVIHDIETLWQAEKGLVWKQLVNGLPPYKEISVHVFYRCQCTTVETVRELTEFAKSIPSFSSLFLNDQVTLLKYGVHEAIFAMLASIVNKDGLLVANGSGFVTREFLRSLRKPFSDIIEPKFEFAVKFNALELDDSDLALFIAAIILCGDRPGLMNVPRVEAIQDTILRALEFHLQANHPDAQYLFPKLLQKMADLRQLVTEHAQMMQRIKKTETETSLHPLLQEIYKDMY
compound,measurement,setting,value
CCSC(=O)N1CCCCCC1,Potency,[1],inactive
same,caspase-3 activation,[2],0.302%
same,outcome,[3],inactive
same,outcome,[4],inactive
same,outcome,[5],inactive
same,outcome,[6],inactive
same,outcome,[7],inactive
same,Potency,[8],inactive
same,Potency,[9],inactive
same,Potency,[10],inactive
same,Potency,[11],inactive
same,Potency,[12],inactive
same,Potency,[13],inactive
same,Potency,[14],inactive
same,Potency,[15],inactive
same,outcome,[16],inactive
same,activation,[17],-3.15% and 2.49%
same,Potency,[18],inactive
same,outcome,[19],inactive
c1ccc(Nc2ccc(Nc3ccccc3)cc2)cc1,Potency,[1],15.8 µM (active)
same,caspase-3 activation,[2],8.77%
same,outcome,[3],inactive
same,outcome,[4],inactive
same,outcome,[5],inactive
same,outcome,[6],inactive
same,Potency,[8],inactive
same,Potency,[9],inactive
same,Potency,[10],inactive
same,Potency,[11],inactive
same,Potency,[13],inactive
same,Potency,[14],inactive
same,outcome,[16],inactive
CCN(CC)N=O,Potency,[1],inactive
same,caspase-3 activation,[2],1.16%
same,outcome,[4],inactive
same,outcome,[5],inactive
same,outcome,[6],inactive
same,outcome,[7],inactive
same,Potency,[9],inactive
same,Potency,[10],inactive
same,Potency,[11],inactive
same,Potency,[12],inactive
same,Potency,[20],inactive
same,Potency,[14],inactive
same,outcome,[16],inactive
same,activation,[17],-1.39%
same,outcome,[19],inactive
CN(C)c1ccc(N=Nc2ccccc2)cc1,caspase-3 activation,[2],-9.1%
same,outcome,[5],inactive
same,outcome,[6],inactive
same,outcome,[7],inactive
same,Potency,[8],inactive
same,Potency,[12],inactive
same,Potency,[13],inactive
same,Potency,[20],inactive
same,Potency,[14],inactive
same,outcome,[16],inactive
same,activation,[17],-7.04%
O=[N+]([O-])c1cccc(CCl)c1,Potency,[1],inactive
same,outcome,[3],inactive
same,outcome,[4],inactive
same,outcome,[6],inactive
same,outcome,[7],inactive
same,Potency,[8],inactive
same,Potency,[9],inactive
same,Potency,[13],inactive
same,Potency,[20],inactive
same,Potency,[18],inactive
same,outcome,[19],inactive
BrCC(Br)(Br)Br,outcome,[5],inactive
same,outcome,[7],inactive
same,Potency,[9],inactive
same,Potency,[10],39.8 µM (active)
same,Potency,[11],20 µM (active)
same,Potency,[12],12.6 µM (active)
same,Potency,[15],12.6 µM (active)
same,outcome,[16],inactive
same,activation,[17],-0.838%
same,Potency,[18],inactive
same,outcome,[19],inactive
N#C/C=C/C#N,caspase-3 activation,[2],-8.24%
same,outcome,[4],inactive
same,outcome,[5],inactive
same,outcome,[6],inactive
same,outcome,[7],inactive
same,Potency,[8],inactive
same,Potency,[9],15.8 µM (active)
same,Potency,[11],39.8 µM (active)
same,Potency,[12],31.6 µM (active)
same,Potency,[13],39.8 µM (active)
same,Potency,[20],39.8 µM (active)
same,Potency,[14],31.6 µM (active)
same,Potency,[15],31.6 µM (active)
same,outcome,[16],inactive
same,outcome,[19],inactive
Oc1cc(Cl)c(Cl)c(Cl)c1,Potency,[1],31.6 µM (active)
same,outcome,[3],inactive
same,outcome,[5],inactive
same,outcome,[6],inactive
same,outcome,[7],inactive
same,Potency,[8],inactive
same,Potency,[13],inactive
same,Potency,[14],inactive
same,Potency,[17],44.7 µM (active)
same,Potency,[18],inactive
same,outcome,[19],inactive
[C-]1=CC=CC1.[C-]1=CC=CC1.[Cl-].[Cl-].[Ti+4],Potency,[1],inactive
same,outcome,[5],inactive
c1ccc2c(c1)ccc1cc3c(ccc4ccccc43)cc12,Potency,[17],39.8 µM (active)
Nc1ccc(-c2ccc(N)c(Cl)c2)cc1Cl,outcome,[3],inactive
same,outcome,[4],inactive
same,outcome,[5],inactive
same,outcome,[7],inactive
same,Potency,[10],inactive
same,Potency,[11],inactive
same,Potency,[12],inactive
same,Potency,[13],inactive
same,Potency,[20],inactive
same,Potency,[14],inactive
same,Potency,[15],inactive
same,activation,[17],14% and 23.3%
Oc1cc(Cl)c(Cl)c(Cl)c1Cl,Potency,[1],31.6 µM (active)
same,caspase-3 activation,[2],80.5% (active)
same,outcome,[5],inactive
same,outcome,[6],inactive
same,outcome,[7],inactive
same,Potency,[8],inactive
same,Potency,[9],inactive
same,Potency,[13],inactive
same,Potency,[20],inactive
same,Potency,[14],inactive
same,Potency,[15],inactive
same,Potency,[17],39.8 µM (active)
same,Potency,[18],inactive
same,outcome,[19],inactive
Clc1ccc(C(c2ccccc2Cl)C(Cl)(Cl)Cl)cc1 (stereo not drawn),caspase-3 activation,[2],5.05%
same,outcome,[3],inactive
same,outcome,[5],inactive
same,outcome,[7],inactive
same,Potency,[8],inactive
same,Potency,[9],inactive
same,Potency,[10],inactive
same,Potency,[11],inactive
same,Potency,[14],inactive
same,Potency,[15],inactive
same,outcome,[16],inactive
same,activation,[17],0.576% and 10.5%
same,Potency,[18],inactive
